Bioassay records as filed in PubChem.
Hits are enriched below; roughly 1.8% of the tested compounds scored in any of these assays.
PrPC TRFRET: cell surface PrPC inhibition, primary TR-FRET screen | P04156 | TR-FRET read-out | inhibition, % at 13.8 µM | 370,000 compounds, 0.43% hits; in the data active means inhibition above about 24%
MazEF act: activators of E. coli MazEF toxin-antitoxin RNase | 350,000 compounds, 0.32% hits | activation, % at 20 µM | AID 504720 | FAM/BHQ RNA-DNA oligo cleavage fluorescence, 5 h | P0AE70; in the data active means activation above about 50%
Target sequence (P0AE70 whole entry, looked up): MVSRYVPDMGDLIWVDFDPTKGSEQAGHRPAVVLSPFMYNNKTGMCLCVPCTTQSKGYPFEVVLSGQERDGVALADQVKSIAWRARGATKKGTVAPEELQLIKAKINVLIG
PfHsp40 yeast: restores yeast growth despite PfHsp40 toxicity; S. cerevisiae expressing PfHsp40, growth rescue, ATP luminescence; growth rescue, % at 12.5 µM; 340,000 compounds, 0.68% hits; AID 504582; in the data active means growth rescue above about 28%, passing the limit was not always enough;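 further: yeast W303a lacking pdr1 and pdr3 grown in galactose medium; growth measured after three days at 30 °C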
SSB-PriA inh: inhibitors of Klebsiella pneumoniae PriA binding to SSB C-terminal tail. inhibition, % at 33 µM. 430,000 compounds, 0.6% hits. AID 1272365. AlphaScreen SSBct-PriA binding, biotinylated peptide; in the data active means inhibition mostly above about 37%, no sharp cut-off; inactive means mostly below about 20%
PrP 5UTR inh: inhibition of PrP 5' UTR reporter expression. cell-based PrP 5' UTR mRNA reporter, plate reader. inhibition, % (no concentration beside the values). 340,000 compounds, 0.35% hits; in the data active means inhibition above about 52%
Each line names hits and unclear results; the compound was inactive in the other large screens; ! = not confirmed by another sample.

O=C(Nc1cccc2ccccc12)N1CC=C(c2ccccc2)CC1	MazEF act 78
Cc1nnc(NC(=O)CCc2csc(NC(=O)c3ccc[nH]c3=O)n2)s1	none (no result: PrPC TRFRET, MazEF act, PfHsp40 yeast, PrP 5UTR inh)
CC(C)N(C(=O)Cn1cc(S(=O)(=O)CC(=O)NC2CCCCC2)c2ccccc21)C(C)C	none
Cc1cc(NS(=O)(=O)c2ccc(NC(=O)CNS(=O)(=O)c3ccccc3)cc2)nc(C)n1	none
COc1cc([N+](=O)[O-])ccc1-c1ccc(C=Nn2cnnc2)o1	none (no result: PrPC TRFRET, MazEF act, PfHsp40 yeast, PrP 5UTR inh)
COc1ccc(OC)c(N/C(C)=C/C(=O)c2ccccc2)c1	none (no result: SSB-PriA inh)
COCCN1CCCc2ccc(NS(=O)(=O)c3ccc(OCC(C)C)cc3)cc21	SSB-PriA inh 39 (no result: PrPC TRFRET, MazEF act, PfHsp40 yeast, PrP 5UTR inh)
C=CCn1c(SCC(=O)c2cc(C)n(-c3ccc(C)c(C)c3)c2C)nc2scc(-c3ccc(F)cc3)c2c1=O	none (no result: PrPC TRFRET, MazEF act, PfHsp40 yeast, PrP 5UTR inh)
COc1ccccc1N(CCC#N)C(=O)CSc1nc(-c2ccccc2)cn1N	PfHsp40 yeast 36
Cc1cc(C)cc(OCCn2nnc3ccccc32)c1	none
COc1ccc(C(=O)CN2CCC(c3nnc(C(C)C)o3)CC2)cc1	none (no result: PrPC TRFRET, MazEF act, PfHsp40 yeast, PrP 5UTR inh)
O=C(CC(SCc1ccco1)c1ccc(F)cc1)c1ccco1 (stereo not given)	none (no result: PrPC TRFRET, MazEF act, PfHsp40 yeast, PrP 5UTR inh)
Cc1cccc(C(=O)Nc2nnc(-c3cccnc3)o2)c1	none
CCN(C(=O)c1ccc(Cl)c(S(=O)(=O)Nc2c(C)n(C)n(-c3ccccc3)c2=O)c1)c1ccccc1	none
Cc1ccc2c(c1)NC(=O)[C@@]1(C)[C@@H](c3ccccc3)[C@H]3COc4ccccc4[C@@H]3N1C2=O	none
CCn1cc(C(=O)NC(C)C2CC3CCC2C3)cn1 (stereo not given)	none
O=C(COc1ccc(Br)cc1)Nc1nnc(-c2cccnc2)s1	none (no result: PfHsp40 yeast, PrP 5UTR inh)
O=[N+]([O-])c1cc(C(F)(F)F)cc([N+](=O)[O-])c1Sc1cccc2cccnc12	SSB-PriA inh 56 (no result: PrPC TRFRET, MazEF act, PfHsp40 yeast, PrP 5UTR inh)
COC(=O)c1c(NC(=O)c2nc3ccccc3s2)sc2c1CC(C)(C)NC2(C)C	MazEF act 53
Cc1ccc(NC(=S)NC(=O)C2CCCC2)c(Br)c1	PfHsp40 yeast 119
Cc1ccc(S(=O)(=O)Nc2ccc3c4c(cccc24)CC3)c(C)c1	none
Cc1cccc(C(=O)N[C@H](C(=O)Nc2nnc(C3CC3)s2)C(C)C)c1	none
CCCNC(=O)C(=O)NCCc1ccc2c(c1)CCCN2CC	none (no result: PrPC TRFRET, MazEF act, PfHsp40 yeast, PrP 5UTR inh)
Cc1ccccc1Cn1cccc1/C=C1/C(=N)N2C=CSC2=NC1=O	MazEF act 164
COc1ccc(C)c2sc(N(CCN(C)C)C(=O)CCOc3ccccc3)nc12	none (no result: PrPC TRFRET, MazEF act, PfHsp40 yeast, PrP 5UTR inh)
COc1cccc(Nc2nc(NCCO)nc(N3CCCC3)n2)c1	none
Oc1ccc(C=Nn2c3ccccc3c3ccccc32)cc1	none (no result: PrPC TRFRET, MazEF act, PfHsp40 yeast, PrP 5UTR inh)
CCC(C)Nc1c([N+](=O)[O-])cc(C(C)(C)C)cc1[N+](=O)[O-] (stereo not given)	SSB-PriA inh 117 (no result: PrPC TRFRET, MazEF act, PfHsp40 yeast, PrP 5UTR inh)
Oc1ccccc1Nc1nc(NCc2ccco2)c2ccccc2n1	none
CC(=O)NC(c1ccco1)c1cc(F)c2cccnc2c1O (stereo not given)	SSB-PriA inh 73
COC(=O)c1ccccc1NC(=O)NCc1ccccc1	none
C[C@@H]1O[C@@H](O[C@H]2C[C@@H](O)[C@]3(CO)[C@@H]4C(CC[C@]3(O)C2)[C@@]2(O)CC[C@H](C3COC(=O)C3)[C@@]2(C)C[C@H]4O)[C@H](O)[C@H](O)[C@H]1O (stereo not given in full)	none
O=C(O)COc1ccc2c3c(c(=O)oc2c1)CCCC3	none
COc1ccc(Nc2nc3ccc(C)cc3cc2C#N)c(OC)c1	MazEF act 139
COc1cccc(CN2CCC2(C)C(=O)Nc2ccc(C)cc2)c1F (stereo not given)	none (no result: MazEF act, PfHsp40 yeast, SSB-PriA inh, PrP 5UTR inh)
CN=c1scc(-c2cc(OC)ccc2OC)n1N=Cc1c(C)[nH]c2ccccc12	SSB-PriA inh 45.1 (no result: PrPC TRFRET, MazEF act, PfHsp40 yeast, PrP 5UTR inh)
Cc1ccc(-n2[nH]c(C)c(C=Nc3ccc4[nH]c(=O)[nH]c4c3)c2=O)cc1	none
COc1ccc([N+](=O)[O-])cc1NC(=O)C(C)OC(=O)c1ccccc1C(=O)c1ccc(Cl)cc1 (stereo not given)	PfHsp40 yeast 72
O=C(Nc1ccc(Cl)cc1)NC1CCCCC1Cc1ccco1 (stereo not given)	PfHsp40 yeast 226
O=C(O)CSc1nc(-c2ccc(Cl)cc2)nc2c1oc1ccccc12	PfHsp40 yeast 348
c1csc(-c2csc(-c3cccs3)n2)c1	none
Clc1ccc(OCCn2cnc3ccccc32)c(Cl)c1	PfHsp40 yeast 28
COc1ccc(CN2CCN(C(c3ccc(F)cc3)c3ccc(F)cc3)CC2)c(OC)c1OC	PfHsp40 yeast 39
Cc1ccc(N(C)S(=O)(=O)c2ccsc2-c2nc(-c3ccc4c(c3)OCO4)no2)cc1F	none (no result: PrPC TRFRET, MazEF act, PfHsp40 yeast, PrP 5UTR inh)
CN(c1ccccc1)c1nc(N2CCCC2)nc(-n2ccnc2)n1	PfHsp40 yeast 393
COc1ccc(C(=O)N/N=C/c2sc3ccccc3c2O)cc1	PfHsp40 yeast 262 (no result: PrPC TRFRET, SSB-PriA inh)
CS(=O)(=O)N1CCN(c2ccc(-c3ccco3)nn2)CC1	none (no result: PrPC TRFRET, MazEF act, PfHsp40 yeast, PrP 5UTR inh)
CC1Oc2cc3oc4c(O)c(O)ccc4c(=O)c3c(O)c2C1(C)C (stereo not given)	PfHsp40 yeast 335 (no result: PrPC TRFRET)
O/N=C/c1cc(Br)ccc1OCc1cccc(F)c1	PfHsp40 yeast 279.2 (no result: SSB-PriA inh)
O=C(c1ccco1)N(CCCn1ccnc1)c1nc2c(F)cccc2s1	SSB-PriA inh 71.8 (no result: PrPC TRFRET, MazEF act, PfHsp40 yeast, PrP 5UTR inh)
COc1cc2c(cc1OC)C(COc1ccc([N+](=O)[O-])cc1)N(C(=O)c1ccccc1Br)CC2 (stereo not given)	none (no result: PrPC TRFRET, MazEF act, PfHsp40 yeast, PrP 5UTR inh)
NC(=O)CSc1ncc(-c2ccc([N+](=O)[O-])cc2)[nH]1	none
COc1ccc2cnn(CCOc3cc(C)ccc3C(C)C)c(=O)c2c1OC	PfHsp40 yeast 320
COc1cc2c(cc1OC)C(COc1ccc(C(C)C)cc1)N(C(=O)Nc1ccccc1)CC2 (stereo not given)	none (no result: PrPC TRFRET, MazEF act, PfHsp40 yeast, PrP 5UTR inh)
Cc1ccc(NC(=O)CSc2ccc(-c3ccccn3)nn2)c(C)c1	PfHsp40 yeast 105
O=C(Nc1cccc(-c2ccc3nnc(-c4ccncc4)n3n2)c1)c1ccc2ccccc2n1	none (no result: PrPC TRFRET, MazEF act, PfHsp40 yeast, PrP 5UTR inh)
CN(C)c1ccc(/C=C2\SC(=NCC(=O)O)NC2=O)cc1	none (no result: PrPC TRFRET, MazEF act, PfHsp40 yeast, PrP 5UTR inh)
CCCCn1c(=O)[nH]c(=O)c2c1nc(-c1ccc(OC(F)F)c(OC)c1)n2C	MazEF act 71
Cc1cc(C)nc(NS(=O)(=O)c2ccc(NC(=O)c3ccc4c(c3)CCCC4)cc2)n1	none (no result: PrPC TRFRET, MazEF act, PfHsp40 yeast, PrP 5UTR inh)
CCOC(=O)CSC1=NC(=O)/C(=C\c2ccc(OC(C)=O)cc2)S1	MazEF act 65
CCOC(=O)[C@]12Cc3cc(C)ccc3[C@H]1N(CCC(=O)OC)C(=O)c1ccccc12	none (no result: MazEF act, PfHsp40 yeast, SSB-PriA inh, PrP 5UTR inh)
Cc1cc(O)c(C=O)c2c1C(=O)Oc1c(CO)c(O)c3c(c1O2)C(O)OC3=O (stereo not given)	PfHsp40 yeast 161 (no result: PrPC TRFRET)
O=[N+]([O-])c1ccc(-c2cnc(SCc3ccccc3Cl)[nH]2)cc1	PfHsp40 yeast 149, SSB-PriA inh 39
COc1cccc2cc(-c3nc(-c4cccs4)cs3)c(=O)oc12	MazEF act 99
Oc1ccc(/C=N/N(Cc2ccccc2)c2ccccc2)c(O)c1O	PfHsp40 yeast 42 (no result: SSB-PriA inh)
NNC(=O)c1nc[nH]c1C(=O)Nc1ccccn1	SSB-PriA inh 59.0!
O=C(Nc1ccc(-c2ccc3nnc(-c4ccccn4)n3n2)cc1)c1ccccc1Cl	SSB-PriA inh 82 (no result: PrPC TRFRET, MazEF act, PfHsp40 yeast, PrP 5UTR inh)
